Values without a mark were called inactive. Records with an inconclusive call do not appear. Calls of active or inactive are those of the source. Unless noted, calls follow the shape of the full dose curve.

The source of these data is PubChem BioAssay (Tox21).

A short description of test [1]: Nuclear factor erythroid 2-related factor 2/antioxidant responsive element (Nrf2/ARE) small molecule agonists: qHTS cell viability counter screen in human keratinocytes (AID 1919968; active = well fitted curve in the direction sought with a large enough effect in the repeat runs; an effect the other way counts as inactive or inconclusive; also: nearly all actives have a fitted effect of over 55% in size; also: potency is read from the fitted curve at half-maximal effect). Put shortly:
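CellTiter-Fluor fluorescence, read 1 h after reagent, gave viability in the same wells as the ARE-luciferase assay. KeratinoSens cells (1,500/well) had 23 h compound exposure at 37 C/5% CO2 following 5 h plating.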

A short description of test [2]: Nuclear factor erythroid 2-related factor 2/antioxidant responsive element (Nrf2/ARE) small molecule agonists: luciferase reporter gene qHTS assay in human keratinocytes (AID 1919969; also: nearly all actives have a fitted effect of over 35% in size; also: potency is read from the fitted curve at half-maximal effect). (In a reporter assay the amount or activity of a reporter protein is the signal.)
The target of test [3] is Gonadotropin-releasing hormone receptor (Homo sapiens) (UniProt P30968). In words: Human gonadotropin-releasing hormone receptor (GnRHR) small molecule agonists, calcium flux assay in GnRHR-HEK293 cells (AID 1920063). Also: nearly all actives have a fitted effect of over 35% in size. Put shortly:
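Agonist mode: compounds at 15 concentrations, in triplicate, went onto calcium dye-loaded GnRHR-HEK293 cells. Intracellular calcium was then followed as 480/540 nm fluorescence at 1 s intervals over 3 min.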

The target in test [4] is KiSS-1 receptor (Homo sapiens) (UniProt Q969F8). In words: Human kisspeptin (KISS1R) small molecule agonists, calcium flux assay in KISS1R-HEK293 cells (AID 1920064; active = well fitted curve in the direction sought with a large enough effect in the repeat runs; an effect the other way counts as inactive or inconclusive). The procedure, abridged:
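Agonist mode: intracellular calcium rise tracked at 1 s intervals over 3 min (480/540 nm) immediately after compound addition to dye-loaded KISS1R-HEK293 stable cells. Each compound tested at 15 concentrations in triplicate.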

Test [5] can be described thus: G protein-coupled receptor (GPCR) small molecule agonists, calcium flux assay: HEK293 wild type cell line counter screen (AID 1920065). The procedure, abridged:
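Calcium flux counter screen: compound added in agonist mode at 15 concentrations in triplicate to dye-loaded parental HEK293 cells. Fluorescence (480/540) read kinetically for 3 min; ATP served as positive control.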

Test [6] in a line: p53 small molecule agonists, cell-based qHTS assay with human liver microsomes (AID 1963577).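 Also: p53 response element beta-lactamase reporter cells with liver microsomes plus NADPH.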 Put shortly:
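HLM-supplemented p53RE-bla reporter assay: 16 h compound exposure at 37 C, microsomes and NADPH each 0.5 mg/mL final, read by fluorescence intensity.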

Test [7] can be described thus: p53 small molecule agonists, cell-based qHTS assay with rat liver microsomes (AID 1963578). The procedure, abridged:
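Quantitative HTS of the Tox21 10K library: p53RE-bla cells, rat liver microsomes plus NADPH at 0.5 mg/mL final each, 16 h at 37 C, beta-lactamase fluorescence detection.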
On the technique in general: qHTS replaces the single test concentration by a dilution series.

Test [8] in a line: p53 small molecule agonists, cell-based qHTS assay with human liver microsomes: qHTS cell viability counter screen (AID 1963579). Also: nearly all actives have a fitted effect of over 45% in size. Put shortly: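 Viability of p53RE-bla cells is measured as CellTiter-Glo luminescence following a 16 h, 37 C incubation with compound, liver microsomes from human donors and NADPH.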
A short description of test [9]: p53 small molecule agonists, cell-based qHTS assay with rat liver microsomes: qHTS cell viability counter screen (AID 1963580). Also: nearly all actives have a fitted effect of over 45% in size. The procedure, abridged: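 Rat liver microsome (0.5 mg/mL final) and NADPH (0.5 mg/mL final) co-incubation with compounds for 16 h at 37 C on HCT-116 p53RE-bla cells; cytotoxicity taken from intracellular ATP luminescence.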
Test [10] in a line: p53 small molecule agonists, cell-based qHTS assay (AID 1963582; active = well fitted activation curve with a large enough effect in the signal ratio in the repeat runs, not every such curve was filed as active; the % refers to the signal ratio). Put shortly:
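Read-out is beta-lactamase FRET fluorescence after 2 h at room temperature with LiveBLAzer B/G substrate. p53 response element-bla cells were treated 16 h at 37 C with compounds in DMSO, added 5 h after seeding.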

Test [11] addresses 5-hydroxytryptamine receptor 2A (Homo sapiens) (UniProt P28223). In words: 5-hydroxytryptamine receptor 2A (HTR2A) small molecule antagonists, cell-based qHTS assay (AID 1963586). Also: nearly all actives have a fitted effect of over 45% in size. Put shortly:
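CHO cells stably expressing human HTR2A were plated for 18 h at 37 C, then loaded with calcium dye for 1 h. Compounds were preincubated 5 min at room temperature before DOI (4 nM solution) was added. Kinetic fluorescence was read for 3 min.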

Test [12] has the same target. In words: 5-hydroxytryptamine receptor 2A (HTR2A) small molecule agonists, cell-based qHTS assay (AID 1963587). Also: nearly all actives have a fitted effect of over 30% in size. The procedure, abridged:
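Kinetic calcium-flux fluorescence (2 min, 1 sec intervals) after compound addition in agonist mode. HTR2A-CHO cells were cultured 18 h, then dye-loaded 1 h at 37 C.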

The target in test [13] is Muscarinic acetylcholine receptor M1 (Homo sapiens) (UniProt P11229). In words: Cholinergic receptor muscarinic 1 (CHRM1) small molecule agonists, cell-based qHTS assay (AID 1963589). Also: nearly all actives have a fitted effect of over 35% in size. Put shortly: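 Agonist-mode calcium-flux screen: compounds at 15 concentrations, three independent runs, were pin-transferred onto dye-loaded human CHRM1-CHO cells. Fluorescence was then recorded kinetically every second over minutes.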
Muscarinic acetylcholine receptor M1 (Homo sapiens), sequence (P11229 whole entry, looked up): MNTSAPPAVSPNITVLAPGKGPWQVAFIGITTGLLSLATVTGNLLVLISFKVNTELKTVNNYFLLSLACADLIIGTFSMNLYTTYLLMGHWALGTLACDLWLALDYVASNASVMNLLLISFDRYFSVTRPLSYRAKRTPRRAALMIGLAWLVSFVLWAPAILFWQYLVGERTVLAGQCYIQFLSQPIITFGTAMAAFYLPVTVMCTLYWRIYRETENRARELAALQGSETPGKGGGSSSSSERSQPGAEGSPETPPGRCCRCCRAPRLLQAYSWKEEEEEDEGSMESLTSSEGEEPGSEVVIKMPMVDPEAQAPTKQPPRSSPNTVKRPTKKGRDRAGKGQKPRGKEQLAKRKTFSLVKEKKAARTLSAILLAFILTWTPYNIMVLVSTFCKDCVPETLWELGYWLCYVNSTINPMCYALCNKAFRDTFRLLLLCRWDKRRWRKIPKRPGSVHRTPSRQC

Test [14] in a line: cAMP Responsive Elements (CRE) small molecule agonists, cell-based qHTS assay (AID 1963590). Put shortly: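 Agonist mode: compound added to CRE-bla HEK 293T cells (2,000/well, 18 h after plating) for 3 h at 37 C/5% CO2. Reporter activity detected via FRET beta-lactamase substrate, 2 h room-temperature loading.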
The nature of test [15]: cAMP Responsive Elements (CRE) small molecule antagonists, cell-based qHTS assay (AID 1963591; active = well fitted inhibition curve with a large enough effect in the signal ratio in the repeat runs, not every such curve was filed as active; the % refers to the signal ratio). Put shortly:
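Antagonist mode: compounds are added alongside the adenylyl cyclase activator NKH477 (0.25 uM final) to CRE-bla HEK293T cells for 3 h. LiveBLAzer FRET substrate, 2 h at room temperature, reports bla expression.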

The target in test [16] is Beta-2 adrenergic receptor (Homo sapiens) (UniProt P07550). In words: Adrenergic beta2 receptor (ADRB2) small molecule antagonists, cell-based qHTS assay (AID 1963592). Also: series mostly up to about 92 µM; nearly all actives have a fitted effect of over 50% in size. Put shortly: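 Assay format: CHO-ADRB2 cells, 18-20hr seeding at 37C/5% CO2, then compound plus 1nM isoproterenol agonist mix for 0.5hr RT. Homogeneous time-resolved fluorescence cAMP detection after 1hr, expressed as 665/615 nm ratio.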
Beta-2 adrenergic receptor (Homo sapiens), sequence (P07550 whole entry, looked up): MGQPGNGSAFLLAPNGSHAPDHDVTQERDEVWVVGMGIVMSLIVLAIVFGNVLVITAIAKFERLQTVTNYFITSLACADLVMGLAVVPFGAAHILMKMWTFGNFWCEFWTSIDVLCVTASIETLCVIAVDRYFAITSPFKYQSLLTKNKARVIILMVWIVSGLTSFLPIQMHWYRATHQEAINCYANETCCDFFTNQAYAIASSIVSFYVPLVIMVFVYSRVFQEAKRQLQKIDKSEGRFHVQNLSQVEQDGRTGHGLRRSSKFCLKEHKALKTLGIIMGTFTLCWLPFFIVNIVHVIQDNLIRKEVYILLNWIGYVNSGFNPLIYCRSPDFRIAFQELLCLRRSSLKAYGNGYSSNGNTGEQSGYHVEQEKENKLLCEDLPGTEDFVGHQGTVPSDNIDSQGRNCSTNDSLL

The target in test [17] is D(2) dopamine receptor (Homo sapiens) (UniProt P14416). In words: Dopamine D2 receptor (DRD2) small molecule agonists, cell-based qHTS assay (AID 1963594). Also: nearly all actives have a fitted effect of over 35% in size. The procedure, abridged:
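cAMP accumulation in DRD2-HEK293 cells measured by HTRF after 1 h detection; compounds added 10 min before NKH477 (200nM […]) forskolin-analogue stimulation, 30 min at room temperature, with Ro20-1724 present at 0.1 mM final.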

The target is the same in test [18]. In words: Dopamine D2 receptor (DRD2) small molecule antagonists, cell-based qHTS assay (AID 1963595; active = well fitted inhibition curve with a large enough effect in the signal ratio in the repeat runs, with a control signal flat; the % refers to the signal ratio). The procedure, abridged:
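Cells were plated and grown for 24 h at 37 °C. Ro20-1724 (0.1 mM final) went in first, then compound for 10 min. NKH477 (200 nM) with quinpirole (12 nM) followed for 30 min at RT, then HTRF detection reagents for 1 h.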

The target in test [19] is Muscarinic acetylcholine receptor M1 (Homo sapiens) (UniProt P11229). In words: Cholinergic receptor muscarinic 1 (CHRM1) small molecule antagonists, cell-based qHTS assay (AID 1963588). Also: nearly all actives have a fitted effect of over 40% in size. The procedure, abridged:
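Compounds were tested at 15 concentrations in three independent runs. Dye-loaded CHRM1-CHO cells were exposed 5 min at room temperature before stimulation by acetylcholine added at 50nM. Intracellular calcium was read kinetically on FDSS for 3 min.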

KiSS-1 receptor (Homo sapiens), sequence (Q969F8 whole entry, looked up): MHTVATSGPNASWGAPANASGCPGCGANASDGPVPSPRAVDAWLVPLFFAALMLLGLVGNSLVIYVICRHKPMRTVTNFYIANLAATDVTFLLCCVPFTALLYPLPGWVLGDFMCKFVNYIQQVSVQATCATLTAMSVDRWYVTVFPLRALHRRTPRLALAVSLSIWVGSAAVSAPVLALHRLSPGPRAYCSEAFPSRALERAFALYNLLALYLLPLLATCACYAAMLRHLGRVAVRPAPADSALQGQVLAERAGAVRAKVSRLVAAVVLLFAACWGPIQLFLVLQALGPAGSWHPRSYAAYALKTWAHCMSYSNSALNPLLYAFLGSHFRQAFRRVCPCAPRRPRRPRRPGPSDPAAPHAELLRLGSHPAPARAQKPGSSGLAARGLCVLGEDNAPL
Gonadotropin-releasing hormone receptor (Homo sapiens), sequence (P30968 whole entry, looked up): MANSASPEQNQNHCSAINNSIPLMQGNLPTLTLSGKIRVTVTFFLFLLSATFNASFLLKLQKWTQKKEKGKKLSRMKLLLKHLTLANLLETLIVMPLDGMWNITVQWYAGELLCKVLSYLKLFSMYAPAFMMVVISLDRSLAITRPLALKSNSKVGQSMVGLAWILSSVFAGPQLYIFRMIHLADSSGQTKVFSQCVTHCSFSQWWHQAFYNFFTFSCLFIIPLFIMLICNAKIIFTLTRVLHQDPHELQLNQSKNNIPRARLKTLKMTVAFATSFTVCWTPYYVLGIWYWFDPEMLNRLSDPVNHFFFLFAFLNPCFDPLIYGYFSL
D(2) dopamine receptor (Homo sapiens), sequence (P14416 whole entry, looked up): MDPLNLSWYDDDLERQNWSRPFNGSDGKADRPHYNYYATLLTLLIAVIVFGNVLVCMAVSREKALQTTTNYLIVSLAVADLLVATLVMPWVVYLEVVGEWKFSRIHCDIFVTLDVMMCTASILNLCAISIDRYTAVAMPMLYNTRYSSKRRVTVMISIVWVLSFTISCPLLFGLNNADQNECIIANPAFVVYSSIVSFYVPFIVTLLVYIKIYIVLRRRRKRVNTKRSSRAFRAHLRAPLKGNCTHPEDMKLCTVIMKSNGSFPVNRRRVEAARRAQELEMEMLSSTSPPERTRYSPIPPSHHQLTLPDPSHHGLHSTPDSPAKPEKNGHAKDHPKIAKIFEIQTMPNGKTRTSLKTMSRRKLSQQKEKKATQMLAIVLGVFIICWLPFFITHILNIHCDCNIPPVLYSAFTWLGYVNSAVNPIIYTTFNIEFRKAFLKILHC
5-hydroxytryptamine receptor 2A (Homo sapiens), sequence (P28223 whole entry, looked up): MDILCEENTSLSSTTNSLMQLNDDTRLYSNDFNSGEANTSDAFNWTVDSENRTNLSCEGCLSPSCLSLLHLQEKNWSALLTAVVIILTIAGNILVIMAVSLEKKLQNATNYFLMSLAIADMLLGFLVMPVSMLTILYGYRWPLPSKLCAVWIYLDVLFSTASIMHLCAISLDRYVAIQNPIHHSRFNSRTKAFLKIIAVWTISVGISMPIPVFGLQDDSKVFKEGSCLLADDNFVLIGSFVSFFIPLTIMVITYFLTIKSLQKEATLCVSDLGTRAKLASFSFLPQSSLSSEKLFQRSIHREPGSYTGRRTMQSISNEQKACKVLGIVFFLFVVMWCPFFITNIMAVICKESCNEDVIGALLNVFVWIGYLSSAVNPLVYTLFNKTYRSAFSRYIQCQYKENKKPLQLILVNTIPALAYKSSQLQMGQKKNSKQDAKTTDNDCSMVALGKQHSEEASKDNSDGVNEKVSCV

On to `C[Si]1(C)O[Si](C)(C)O[Si](C)(C)O[Si](C)(C)O[Si](C)(C)O1`, for which the Potency result in test [1], in test [2], in test [3], in [4], in [5] and in [6] was “inactive” each time. For the same compound, the Potency entry in test [7], in test [8], in test [9], in test [10], in test [11] and in test [12] was “inactive” in each case. Besides, the Potency result in test [13], in test [14], in test [15], in [16], in [17] and in test [18] was “inactive” in each case.
Take `Cc1c(N)cccc1C(F)(F)F`: the Potency result in [1], in test [2], in test [3], in test [4], in test [5] and in [6] was “inactive” throughout. Also, the Potency result in [7], in [8], in test [9], in test [10], in test [11] and in test [19] was “inactive” throughout. Moreover, the Potency result in test [13], in [14], in test [15], in [16], in test [17] and in [18] was “inactive” throughout.
`c1ccc2c(c1)CCc1ccccc1N2`: the Potency entry in [1], in test [3], in [4], in test [5], in test [6] and in test [7] was “inactive” throughout. Besides, the Potency result in test [8], in [9], in [10], in [11], in [12] and in test [19] was “inactive” each time. Further, the Potency result in test [13], in test [14], in test [15], in test [17] and in test [18] was “inactive” each time. In [2], the Potency was 61.4 µM (active).
Take `OCCOc1ccc(OCCO)cc1`: the Potency entry in [1], in test [2], in [3], in test [4], in [5] and in [6] was “inactive” each time. For the same compound, the Potency entry in test [7], in test [8], in [9], in test [10], in [11] and in test [12] was “inactive” each time. Further, the Potency entry in test [19], in test [15], in [16], in test [17] and in test [18] was “inactive” throughout.
Turning to `CCN[C@H]1CN(CCCOC)S(=O)(=O)c2sc(S(N)(=O)=O)cc21`, the Potency result in [1], in test [2], in [3], in test [4], in test [5] and in [6] was “inactive” throughout. Moreover, the Potency result in test [7], in [8], in test [9], in [10], in test [11] and in [12] was “inactive” throughout. Moreover, the Potency entry in test [19], in test [13], in [14], in [15], in test [16] and in [18] was “inactive” each time.
For the compound `CCOC(=O)[C@H](CCc1ccccc1)N[C@@H](C)C(=O)N1C(=O)N(C)C[C@H]1C(=O)O`, the Potency entry in test [1], in test [2], in test [3], in test [4], in test [5] and in test [6] was “inactive” each time. Besides, the Potency entry in test [7], in [8], in test [9], in [10], in test [11] and in test [12] was “inactive” in each case. Moreover, the Potency entry in test [19], in test [13], in test [14], in test [15], in [16] and in [18] was “inactive” in each case.
Take `O=C1c2ccccc2C(=O)C1c1ccc2cc(S(=O)(=O)O)cc(S(=O)(=O)O)c2n1`: the Potency in test [1] was 58.9 µM (active). In addition, the Potency entry in test [2], in test [3], in [4], in test [5], in test [6] and in test [7] was “inactive” each time. Further, the Potency result in test [8], in test [9], in test [10], in test [11], in [12] and in [13] was “inactive” each time. Moreover, the Potency entry in test [14], in test [15], in [16], in test [17] and in test [18] was “inactive” each time.
